Here are results for 40 sequences from PMC7862700, “An all-to-all approach to the identification of sequence-specific readers for epigenetic DNA modifications on cytosine”.

The target of one assay is T1, ETS2 (Homo sapiens, UniProt P15036 1-469).
T1 sequence: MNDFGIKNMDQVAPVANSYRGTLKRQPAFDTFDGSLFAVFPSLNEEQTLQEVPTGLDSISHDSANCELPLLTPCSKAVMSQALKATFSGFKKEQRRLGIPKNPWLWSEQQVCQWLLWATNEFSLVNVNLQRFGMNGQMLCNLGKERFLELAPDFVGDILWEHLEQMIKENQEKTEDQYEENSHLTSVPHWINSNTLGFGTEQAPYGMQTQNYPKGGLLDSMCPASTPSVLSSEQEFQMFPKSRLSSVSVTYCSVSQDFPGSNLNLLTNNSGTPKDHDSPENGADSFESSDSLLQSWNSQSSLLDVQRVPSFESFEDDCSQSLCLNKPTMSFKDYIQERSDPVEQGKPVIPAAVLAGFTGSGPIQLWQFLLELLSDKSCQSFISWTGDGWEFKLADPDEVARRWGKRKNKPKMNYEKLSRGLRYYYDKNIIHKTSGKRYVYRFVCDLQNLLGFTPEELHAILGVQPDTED
The experiment in a line: DAPPL (digital affinity profiling via proximity ligation, sequencing); 10 mM Tris-HCl pH 7.5, 50 mM NaCl, 1 mM DTT, 4% glycerol, room temperature, 30 min; GST-TFs on glutathione beads, 16-mer random dsDNA library, 0.1% formaldehyde crosslink after washing; high values mean tight binding. Conditions: protein: recombinant; tags: N-terminal GST; dsDNA, one strand shown. The method, boiled down: (§1)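 A tag-only sample was pooled with DNA-barcoded human transcription factors that had been expressed in yeast as GST fusions and captured on glutathione beads. The pools were incubated for 30 min at room temperature with 200 nmole of a random double-stranded 16-mer DNA library in Tris/NaCl/DTT/glycerol buffer, then washed, crosslinked with 0.1% formaldehyde, proximity-ligated (BsaI/T4 ligase, 1 h, 37 °C), PCR-amplified and sequenced on an Illumina NextSeq500. Binding signal is each hexamer's read frequency for a factor divided by its frequency for the tag-only sample.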
Regarding TATATT, the binding signal was 1.31 fold enrichment (6-mer frequency, TF over GST control).

Consider AGGTCT, for which the binding signal is 1.2 fold enrichment (6-mer frequency, TF over GST control).

As to TAATTC, the binding signal was 1.48 fold enrichment (6-mer frequency, TF over GST control).

As for ATCCGC, the binding signal was 1.89 fold enrichment (6-mer frequency, TF over GST control).

On to CCTATC, for which the binding signal is 1.2 fold enrichment (6-mer frequency, TF over GST control).

In the case of GTTTCT, the binding signal was 1.28 fold enrichment (6-mer frequency, TF over GST control).

Regarding TCCAAC, the binding signal was 1.25 fold enrichment (6-mer frequency, TF over GST control).

In the case of TCCGTA, the binding signal is 1.57 fold enrichment (6-mer frequency, TF over GST control).

Turning to CCTTGA, the binding signal is 1.2 fold enrichment (6-mer frequency, TF over GST control).

As for TCCTGC, the binding signal is 1.65 fold enrichment (6-mer frequency, TF over GST control).

TTACTC: the binding signal was 1.37 fold enrichment (6-mer frequency, TF over GST control).

Regarding TTTGCC, the binding signal is 1.32 fold enrichment (6-mer frequency, TF over GST control).

Take TACAGA: the binding signal was 1.14 fold enrichment (6-mer frequency, TF over GST control).

As to TGTTTT, the binding signal is 1.36 fold enrichment (6-mer frequency, TF over GST control).

For AAGTAT, the binding signal is 1.46 fold enrichment (6-mer frequency, TF over GST control).

Regarding ACTTTC, the binding signal was 1.6 fold enrichment (6-mer frequency, TF over GST control).

On to TATACA, for which the binding signal is 1.37 fold enrichment (6-mer frequency, TF over GST control).

As to ATTTAA, the binding signal is 1.28 fold enrichment (6-mer frequency, TF over GST control).

In the case of CACGAT, the binding signal was 1.24 fold enrichment (6-mer frequency, TF over GST control).

As for AACAAT, the binding signal was 1.27 fold enrichment (6-mer frequency, TF over GST control).

The target in another assay is T2, SPDEF (Homo sapiens, UniProt O95238 1-335).
T2 sequence: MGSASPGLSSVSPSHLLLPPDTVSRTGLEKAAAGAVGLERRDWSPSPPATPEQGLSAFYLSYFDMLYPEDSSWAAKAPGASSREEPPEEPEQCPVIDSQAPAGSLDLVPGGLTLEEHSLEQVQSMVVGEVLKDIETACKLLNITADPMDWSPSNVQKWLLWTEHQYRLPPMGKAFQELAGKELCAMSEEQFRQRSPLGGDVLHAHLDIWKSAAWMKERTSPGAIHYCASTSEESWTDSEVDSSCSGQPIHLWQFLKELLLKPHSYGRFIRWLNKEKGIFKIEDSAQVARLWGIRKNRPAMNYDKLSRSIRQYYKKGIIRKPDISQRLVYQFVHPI
Described as above. The following applies: protein: recombinant; tags: N-terminal GST; dsDNA, one strand shown. Put shortly:
as §1
Consider AATCAC, for which the binding signal was 1.05 fold enrichment (6-mer frequency, TF over GST control).

CCGTTT: the binding signal was 1.57 fold enrichment (6-mer frequency, TF over GST control).

Consider CCTGCT, for which the binding signal is 1.82 fold enrichment (6-mer frequency, TF over GST control).

For TAGCAC, the binding signal was 1.14 fold enrichment (6-mer frequency, TF over GST control).

On to ACAGCT, for which the binding signal was 1.02 fold enrichment (6-mer frequency, TF over GST control).

With ACGCTA, the binding signal is 1.15 fold enrichment (6-mer frequency, TF over GST control).

As for TGCCTC, the binding signal is 1.39 fold enrichment (6-mer frequency, TF over GST control).

TCCCAT: the binding signal is 1.23 fold enrichment (6-mer frequency, TF over GST control).

In the case of TTCGGT, the binding signal is 1.13 fold enrichment (6-mer frequency, TF over GST control).

On to AAGTAA, for which the binding signal is 1.23 fold enrichment (6-mer frequency, TF over GST control).

In the case of TGTCTT, the binding signal is 1.28 fold enrichment (6-mer frequency, TF over GST control).

Turning to CTCGTC, the binding signal was 1.35 fold enrichment (6-mer frequency, TF over GST control).

Consider GACTCT, for which the binding signal was 1.21 fold enrichment (6-mer frequency, TF over GST control).

Take CAATTT: the binding signal is 1.21 fold enrichment (6-mer frequency, TF over GST control).

For AACTGC, the binding signal was 1.28 fold enrichment (6-mer frequency, TF over GST control).

As to TGCTTT, the binding signal was 1.02 fold enrichment (6-mer frequency, TF over GST control).

As to CGTATT, the binding signal was 1.16 fold enrichment (6-mer frequency, TF over GST control).

Consider CTTGGT, for which the binding signal is 1.51 fold enrichment (6-mer frequency, TF over GST control).

CCCTTA: the binding signal is 1.38 fold enrichment (6-mer frequency, TF over GST control).

For the sequence AACTAG, the binding signal was 1.08 fold enrichment (6-mer frequency, TF over GST control).

Take TATATT: the binding signal was 1.32 fold enrichment (6-mer frequency, TF over GST control).

For the sequence AGGTCT, the binding signal was 1.1 fold enrichment (6-mer frequency, TF over GST control).

Turning to TAATTC, the binding signal is 1.37 fold enrichment (6-mer frequency, TF over GST control).

In the case of ATCCGC, the binding signal was 2.36 fold enrichment (6-mer frequency, TF over GST control).

Take CCTATC: the binding signal is 1.29 fold enrichment (6-mer frequency, TF over GST control).

Take GTTTCT: the binding signal was 1.21 fold enrichment (6-mer frequency, TF over GST control).

For TCCAAC, the binding signal was 1.28 fold enrichment (6-mer frequency, TF over GST control).

On to TCCGTA, for which the binding signal is 1.79 fold enrichment (6-mer frequency, TF over GST control).

On to CCTTGA, for which the binding signal was 1.33 fold enrichment (6-mer frequency, TF over GST control).

Take TCCTGC: the binding signal was 1.98 fold enrichment (6-mer frequency, TF over GST control).

For the sequence TTACTC, the binding signal was 1.28 fold enrichment (6-mer frequency, TF over GST control).

As to TTTGCC, the binding signal was 1.21 fold enrichment (6-mer frequency, TF over GST control).

Regarding TACAGA, the binding signal was 1.16 fold enrichment (6-mer frequency, TF over GST control).

With TGTTTT, the binding signal is 1.41 fold enrichment (6-mer frequency, TF over GST control).

Consider AAGTAT, for which the binding signal was 1.31 fold enrichment (6-mer frequency, TF over GST control).

ACTTTC: the binding signal was 1.51 fold enrichment (6-mer frequency, TF over GST control).

For the sequence TATACA, the binding signal is 1.44 fold enrichment (6-mer frequency, TF over GST control).

Turning to ATTTAA, the binding signal is 1.24 fold enrichment (6-mer frequency, TF over GST control).

As for CACGAT, the binding signal was 1.26 fold enrichment (6-mer frequency, TF over GST control).

Consider AACAAT, for which the binding signal was 1.2 fold enrichment (6-mer frequency, TF over GST control).

A further assay addresses T3, ETV7 (Homo sapiens, UniProt Q9Y603 1-341).
T3 sequence: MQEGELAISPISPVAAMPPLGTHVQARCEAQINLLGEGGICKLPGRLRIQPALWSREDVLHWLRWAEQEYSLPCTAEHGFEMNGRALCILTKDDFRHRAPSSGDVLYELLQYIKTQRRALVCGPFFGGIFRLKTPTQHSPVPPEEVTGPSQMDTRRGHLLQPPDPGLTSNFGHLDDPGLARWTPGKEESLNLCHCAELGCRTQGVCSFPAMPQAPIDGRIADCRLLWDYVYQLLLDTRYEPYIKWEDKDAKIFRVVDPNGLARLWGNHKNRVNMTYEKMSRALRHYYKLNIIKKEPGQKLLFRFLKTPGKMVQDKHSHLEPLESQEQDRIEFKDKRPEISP
The assay is described as above. Conditions: protein: recombinant; tags: N-terminal GST; dsDNA, one strand shown. The method, boiled down:
as §1
For the sequence AATCAC, the binding signal is 1.02 fold enrichment (6-mer frequency, TF over GST control).

Regarding CCGTTT, the binding signal is 1.49 fold enrichment (6-mer frequency, TF over GST control).

CCTGCT: the binding signal was 1.65 fold enrichment (6-mer frequency, TF over GST control).

On to TAGCAC, for which the binding signal is 1.08 fold enrichment (6-mer frequency, TF over GST control).

Turning to ACAGCT, the binding signal was 1.21 fold enrichment (6-mer frequency, TF over GST control).

Turning to ACGCTA, the binding signal is 1.17 fold enrichment (6-mer frequency, TF over GST control).

As for TGCCTC, the binding signal was 1.35 fold enrichment (6-mer frequency, TF over GST control).

Regarding TCCCAT, the binding signal is 1.28 fold enrichment (6-mer frequency, TF over GST control).

For TTCGGT, the binding signal was 1.15 fold enrichment (6-mer frequency, TF over GST control).

As for AAGTAA, the binding signal was 1.27 fold enrichment (6-mer frequency, TF over GST control).

For TGTCTT, the binding signal is 1.25 fold enrichment (6-mer frequency, TF over GST control).

For the sequence CTCGTC, the binding signal was 1.46 fold enrichment (6-mer frequency, TF over GST control).

Regarding GACTCT, the binding signal was 1.23 fold enrichment (6-mer frequency, TF over GST control).

In the case of CAATTT, the binding signal was 1.31 fold enrichment (6-mer frequency, TF over GST control).

AACTGC: the binding signal was 1.3 fold enrichment (6-mer frequency, TF over GST control).

With TGCTTT, the binding signal was 1.19 fold enrichment (6-mer frequency, TF over GST control).

Take CGTATT: the binding signal is 1.07 fold enrichment (6-mer frequency, TF over GST control).

As to CTTGGT, the binding signal was 1.49 fold enrichment (6-mer frequency, TF over GST control).

Regarding CCCTTA, the binding signal was 1.23 fold enrichment (6-mer frequency, TF over GST control).

On to AACTAG, for which the binding signal was 1.1 fold enrichment (6-mer frequency, TF over GST control).

For TATATT, the binding signal is 1.4 fold enrichment (6-mer frequency, TF over GST control).

AGGTCT: the binding signal was 1.2 fold enrichment (6-mer frequency, TF over GST control).

In the case of TAATTC, the binding signal was 1.38 fold enrichment (6-mer frequency, TF over GST control).

ATCCGC: the binding signal was 1.79 fold enrichment (6-mer frequency, TF over GST control).

As for CCTATC, the binding signal was 1.3 fold enrichment (6-mer frequency, TF over GST control).

In the case of GTTTCT, the binding signal is 1.38 fold enrichment (6-mer frequency, TF over GST control).

TCCAAC: the binding signal is 1.32 fold enrichment (6-mer frequency, TF over GST control).

Consider TCCGTA, for which the binding signal is 1.37 fold enrichment (6-mer frequency, TF over GST control).

As to CCTTGA, the binding signal is 1.14 fold enrichment (6-mer frequency, TF over GST control).

With TCCTGC, the binding signal was 1.69 fold enrichment (6-mer frequency, TF over GST control).

With TTACTC, the binding signal was 1.29 fold enrichment (6-mer frequency, TF over GST control).

Take TTTGCC: the binding signal is 1.26 fold enrichment (6-mer frequency, TF over GST control).

On to TACAGA, for which the binding signal is 1.18 fold enrichment (6-mer frequency, TF over GST control).

With TGTTTT, the binding signal is 1.28 fold enrichment (6-mer frequency, TF over GST control).

With AAGTAT, the binding signal was 1.5 fold enrichment (6-mer frequency, TF over GST control).

Take ACTTTC: the binding signal is 1.51 fold enrichment (6-mer frequency, TF over GST control).

As for TATACA, the binding signal was 1.35 fold enrichment (6-mer frequency, TF over GST control).

As to ATTTAA, the binding signal is 1.27 fold enrichment (6-mer frequency, TF over GST control).

As to CACGAT, the binding signal was 1.32 fold enrichment (6-mer frequency, TF over GST control).

Regarding AACAAT, the binding signal was 1.24 fold enrichment (6-mer frequency, TF over GST control).
